In PMC7862700, “An all-to-all approach to the identification of sequence-specific readers for epigenetic DNA modifications on cytosine”:

Assays:
Assay in all cases: DAPPL (digital affinity profiling via proximity ligation, sequencing); 10 mM Tris-HCl pH 7.5, 50 mM NaCl, 1 mM DTT, 4% glycerol, room temperature, 30 min; GST-TFs on glutathione beads, 16-mer random dsDNA library, 0.1% formaldehyde crosslink after washing; high values mean tight binding
[1] = molecular target: T1, FEV (Homo sapiens, UniProt Q99581 1-238); conditions: protein: recombinant; tags: N-terminal GST; dsDNA, one strand shown
T1 sequence: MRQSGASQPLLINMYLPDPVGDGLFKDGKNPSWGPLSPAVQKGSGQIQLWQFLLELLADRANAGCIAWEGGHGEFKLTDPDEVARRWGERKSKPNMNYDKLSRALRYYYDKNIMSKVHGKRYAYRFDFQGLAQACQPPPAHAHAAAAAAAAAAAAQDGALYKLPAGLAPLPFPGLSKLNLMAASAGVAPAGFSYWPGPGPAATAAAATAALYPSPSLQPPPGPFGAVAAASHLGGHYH
Procedure, shortened: (§1)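 Binding signal is each hexamer's read frequency for a factor divided by its frequency in the tag-only sample. The factors were GST-fused human transcription factors from yeast, captured on glutathione beads, DNA-barcoded and pooled with that sample. Pools were incubated with 200 nmole of a random double-stranded 16-mer DNA library in Tris/NaCl/DTT/glycerol buffer at room temperature for 30 min, then washed, crosslinked with 0.1% formaldehyde, proximity-ligated with BsaI/T4 ligase (1 h, 37 °C), PCR-amplified and sequenced on an Illumina NextSeq500.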

[2] = molecular target: ETV5 (Homo sapiens, UniProt P41161 1-510); conditions: protein: recombinant; tags: N-terminal GST; dsDNA, one strand shown
Procedure, shortened: as §1

[3] = molecular target: HSF1 (Homo sapiens, UniProt Q00613 1-529); conditions: protein: recombinant; tags: N-terminal GST; chain copies: 3; dsDNA, one strand shown
Procedure, shortened: as §1

[4] = molecular target: T2, SPIC (Homo sapiens, UniProt Q8N5J4 1-248); conditions: protein: recombinant; tags: N-terminal GST; dsDNA, one strand shown
T2 sequence: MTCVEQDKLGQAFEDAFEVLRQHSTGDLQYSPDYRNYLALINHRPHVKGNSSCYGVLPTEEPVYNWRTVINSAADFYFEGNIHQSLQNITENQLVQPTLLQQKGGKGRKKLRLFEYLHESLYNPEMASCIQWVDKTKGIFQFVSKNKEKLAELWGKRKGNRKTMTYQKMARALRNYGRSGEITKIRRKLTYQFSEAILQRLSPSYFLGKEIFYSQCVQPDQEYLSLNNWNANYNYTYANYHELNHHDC
Procedure, shortened: as §1

[5] = molecular target: ELF4 (Homo sapiens, UniProt Q99607 1-663); conditions: protein: recombinant; tags: N-terminal GST; dsDNA, one strand shown
Procedure, shortened: as §1

[6] = molecular target: T3, ELK4 (Homo sapiens, UniProt P28324-2 1-405); conditions: protein: recombinant; tags: N-terminal GST; dsDNA, one strand shown
T3 sequence: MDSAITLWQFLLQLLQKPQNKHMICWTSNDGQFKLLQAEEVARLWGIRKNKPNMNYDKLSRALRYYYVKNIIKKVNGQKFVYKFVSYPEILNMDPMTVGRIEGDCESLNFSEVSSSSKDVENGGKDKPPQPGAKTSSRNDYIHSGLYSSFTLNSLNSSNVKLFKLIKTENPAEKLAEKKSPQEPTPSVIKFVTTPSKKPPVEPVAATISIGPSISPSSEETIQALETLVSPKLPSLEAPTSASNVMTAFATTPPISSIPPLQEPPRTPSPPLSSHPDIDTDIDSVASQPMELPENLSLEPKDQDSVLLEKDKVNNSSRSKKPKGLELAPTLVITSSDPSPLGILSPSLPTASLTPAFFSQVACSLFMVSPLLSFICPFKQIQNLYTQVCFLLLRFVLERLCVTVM
Procedure, shortened: as §1

[7] = molecular target: T4, ETV2 (Homo sapiens, UniProt O00321 1-342); conditions: protein: recombinant; tags: N-terminal GST; dsDNA, one strand shown
T4 sequence: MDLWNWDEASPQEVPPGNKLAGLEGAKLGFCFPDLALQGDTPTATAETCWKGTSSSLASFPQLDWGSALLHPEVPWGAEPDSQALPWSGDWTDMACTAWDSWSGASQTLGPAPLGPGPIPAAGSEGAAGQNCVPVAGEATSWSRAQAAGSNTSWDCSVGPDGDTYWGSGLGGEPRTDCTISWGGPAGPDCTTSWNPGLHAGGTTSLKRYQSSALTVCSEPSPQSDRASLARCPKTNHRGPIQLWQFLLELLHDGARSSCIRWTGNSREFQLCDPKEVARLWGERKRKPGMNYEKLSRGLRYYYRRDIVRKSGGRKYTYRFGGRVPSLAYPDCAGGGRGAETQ
Procedure, shortened: as §1

[8] = molecular target: T5, ELF3 (Homo sapiens, UniProt P78545 1-371); conditions: protein: recombinant; tags: N-terminal GST; dsDNA, one strand shown
T5 sequence: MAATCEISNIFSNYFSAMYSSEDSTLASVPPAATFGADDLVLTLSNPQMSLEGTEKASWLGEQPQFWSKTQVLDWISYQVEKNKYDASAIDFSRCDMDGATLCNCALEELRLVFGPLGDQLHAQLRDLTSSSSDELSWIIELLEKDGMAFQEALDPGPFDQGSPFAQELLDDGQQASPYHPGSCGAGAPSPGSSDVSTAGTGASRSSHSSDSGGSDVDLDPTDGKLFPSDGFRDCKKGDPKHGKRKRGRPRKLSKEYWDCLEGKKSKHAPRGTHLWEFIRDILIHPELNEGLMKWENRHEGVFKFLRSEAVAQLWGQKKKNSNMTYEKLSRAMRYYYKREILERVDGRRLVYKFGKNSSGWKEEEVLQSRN
Procedure, shortened: as §1

[9] = molecular target: CRX (Homo sapiens, UniProt O43186 1-299); conditions: protein: recombinant; tags: N-terminal GST; dsDNA, one strand shown
Procedure, shortened: as §1

[10] = molecular target: ETV1 (Homo sapiens, UniProt P50549 1-477); conditions: protein: recombinant; tags: N-terminal GST; dsDNA, one strand shown
Procedure, shortened: as §1

[11] = molecular target: T6, ERF (Homo sapiens, UniProt P50548 1-548); conditions: protein: recombinant; tags: N-terminal GST; dsDNA, one strand shown
T6 sequence: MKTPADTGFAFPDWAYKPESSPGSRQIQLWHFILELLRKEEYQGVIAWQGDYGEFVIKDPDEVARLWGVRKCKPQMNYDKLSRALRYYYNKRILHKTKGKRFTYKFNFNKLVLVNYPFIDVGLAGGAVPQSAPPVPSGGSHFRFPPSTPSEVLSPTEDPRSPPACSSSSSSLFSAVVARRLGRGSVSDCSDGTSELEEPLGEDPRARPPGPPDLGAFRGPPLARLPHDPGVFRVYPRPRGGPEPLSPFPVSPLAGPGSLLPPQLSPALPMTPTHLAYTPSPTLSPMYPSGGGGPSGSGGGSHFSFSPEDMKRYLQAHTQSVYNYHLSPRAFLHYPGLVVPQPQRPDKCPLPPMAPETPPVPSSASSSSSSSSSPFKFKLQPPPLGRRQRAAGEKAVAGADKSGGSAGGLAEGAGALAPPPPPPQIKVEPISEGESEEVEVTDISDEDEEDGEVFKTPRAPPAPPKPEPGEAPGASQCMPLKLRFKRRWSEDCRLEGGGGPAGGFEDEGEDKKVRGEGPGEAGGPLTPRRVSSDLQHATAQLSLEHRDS
Procedure, shortened: as §1

[12] = molecular target: T7, ETV3L (Homo sapiens, UniProt Q6ZN32 1-361); conditions: protein: recombinant; tags: N-terminal GST; dsDNA, one strand shown
T7 sequence: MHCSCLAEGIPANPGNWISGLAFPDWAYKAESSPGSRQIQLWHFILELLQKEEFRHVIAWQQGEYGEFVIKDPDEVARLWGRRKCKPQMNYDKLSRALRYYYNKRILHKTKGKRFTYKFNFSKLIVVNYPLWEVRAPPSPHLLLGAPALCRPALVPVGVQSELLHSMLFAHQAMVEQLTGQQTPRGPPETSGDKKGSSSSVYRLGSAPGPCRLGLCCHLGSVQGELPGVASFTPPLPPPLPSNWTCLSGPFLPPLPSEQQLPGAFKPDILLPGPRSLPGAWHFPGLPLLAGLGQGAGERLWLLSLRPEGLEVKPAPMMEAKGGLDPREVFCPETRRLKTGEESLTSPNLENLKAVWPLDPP
Procedure, shortened: as §1

[13] = molecular target: T8, ETS2 (Homo sapiens, UniProt P15036 1-469); conditions: protein: recombinant; tags: N-terminal GST; dsDNA, one strand shown
T8 sequence: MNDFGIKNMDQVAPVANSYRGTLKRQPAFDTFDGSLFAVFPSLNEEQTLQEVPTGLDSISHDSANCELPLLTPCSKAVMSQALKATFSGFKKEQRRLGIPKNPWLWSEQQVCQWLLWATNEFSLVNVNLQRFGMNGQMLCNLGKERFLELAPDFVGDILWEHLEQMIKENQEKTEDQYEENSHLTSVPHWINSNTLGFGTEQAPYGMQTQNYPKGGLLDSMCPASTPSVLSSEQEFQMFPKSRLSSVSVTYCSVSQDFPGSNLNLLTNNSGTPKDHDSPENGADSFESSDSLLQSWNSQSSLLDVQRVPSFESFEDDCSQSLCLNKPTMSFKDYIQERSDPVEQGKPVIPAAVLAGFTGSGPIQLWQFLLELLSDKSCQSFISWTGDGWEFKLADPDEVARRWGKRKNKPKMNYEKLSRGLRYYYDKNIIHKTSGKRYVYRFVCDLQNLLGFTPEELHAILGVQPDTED
Procedure, shortened: as §1

[14] = molecular target: T9, SPDEF (Homo sapiens, UniProt O95238 1-335); conditions: protein: recombinant; tags: N-terminal GST; dsDNA, one strand shown
T9 sequence: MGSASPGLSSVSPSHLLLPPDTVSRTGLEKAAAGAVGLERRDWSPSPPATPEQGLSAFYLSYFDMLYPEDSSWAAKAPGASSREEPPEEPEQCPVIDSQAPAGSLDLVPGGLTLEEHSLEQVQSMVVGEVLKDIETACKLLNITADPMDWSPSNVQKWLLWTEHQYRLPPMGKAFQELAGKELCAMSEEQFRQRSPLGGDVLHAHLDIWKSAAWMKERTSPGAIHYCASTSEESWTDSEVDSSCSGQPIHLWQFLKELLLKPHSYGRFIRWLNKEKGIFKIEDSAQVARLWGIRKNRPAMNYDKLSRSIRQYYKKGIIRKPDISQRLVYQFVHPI
Procedure, shortened: as §1

[15] = molecular target: T10, ETV7 (Homo sapiens, UniProt Q9Y603 1-341); conditions: protein: recombinant; tags: N-terminal GST; dsDNA, one strand shown
T10 sequence: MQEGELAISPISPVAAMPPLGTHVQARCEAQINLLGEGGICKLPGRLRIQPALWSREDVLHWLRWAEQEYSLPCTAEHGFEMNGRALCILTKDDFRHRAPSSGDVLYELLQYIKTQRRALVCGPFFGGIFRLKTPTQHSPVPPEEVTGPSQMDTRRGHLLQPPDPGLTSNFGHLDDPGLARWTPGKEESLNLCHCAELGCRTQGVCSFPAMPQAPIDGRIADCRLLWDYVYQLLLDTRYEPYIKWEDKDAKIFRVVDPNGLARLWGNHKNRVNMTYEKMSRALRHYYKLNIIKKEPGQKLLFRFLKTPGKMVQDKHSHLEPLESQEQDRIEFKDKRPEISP
Procedure, shortened: as §1

[16] = molecular target: T11, ELF5 (Homo sapiens, UniProt Q9UKW6-2 1-255); conditions: protein: recombinant; tags: N-terminal GST; dsDNA, one strand shown
T11 sequence: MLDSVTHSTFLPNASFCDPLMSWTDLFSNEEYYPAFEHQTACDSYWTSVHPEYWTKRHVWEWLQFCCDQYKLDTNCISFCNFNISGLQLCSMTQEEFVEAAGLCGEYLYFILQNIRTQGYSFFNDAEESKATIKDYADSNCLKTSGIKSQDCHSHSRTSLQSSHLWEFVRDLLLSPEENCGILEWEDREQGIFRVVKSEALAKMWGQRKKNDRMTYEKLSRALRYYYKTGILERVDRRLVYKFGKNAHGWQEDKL
Procedure, shortened: as §1

[17] = molecular target: T12, ETV3 (Homo sapiens, UniProt P41162-2 1-143); conditions: protein: recombinant; tags: N-terminal GST; dsDNA, one strand shown
T12 sequence: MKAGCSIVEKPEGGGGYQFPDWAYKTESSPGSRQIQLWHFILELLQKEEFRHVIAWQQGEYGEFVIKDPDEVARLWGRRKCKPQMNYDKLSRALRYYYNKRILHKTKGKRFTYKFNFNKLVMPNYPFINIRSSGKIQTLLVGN
Procedure, shortened: as §1

[18] = molecular target: ETV6 (Homo sapiens, UniProt P41212 1-452); conditions: protein: recombinant; tags: N-terminal GST; dsDNA, one strand shown
Procedure, shortened: as §1

Chain of ETV1 (P50549 whole entry): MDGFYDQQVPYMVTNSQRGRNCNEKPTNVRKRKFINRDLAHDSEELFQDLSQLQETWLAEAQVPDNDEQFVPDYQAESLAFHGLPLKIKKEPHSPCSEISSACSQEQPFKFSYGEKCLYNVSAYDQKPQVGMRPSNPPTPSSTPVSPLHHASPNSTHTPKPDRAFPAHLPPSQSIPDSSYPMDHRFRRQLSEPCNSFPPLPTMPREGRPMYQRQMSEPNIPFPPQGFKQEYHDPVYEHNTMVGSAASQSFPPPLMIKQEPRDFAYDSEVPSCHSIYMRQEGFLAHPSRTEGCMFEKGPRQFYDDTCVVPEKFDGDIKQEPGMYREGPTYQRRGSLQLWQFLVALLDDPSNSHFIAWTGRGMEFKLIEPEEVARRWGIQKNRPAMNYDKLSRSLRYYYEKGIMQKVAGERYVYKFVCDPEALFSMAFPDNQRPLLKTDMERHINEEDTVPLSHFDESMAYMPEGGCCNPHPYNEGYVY
Chain of CRX (O43186 whole entry): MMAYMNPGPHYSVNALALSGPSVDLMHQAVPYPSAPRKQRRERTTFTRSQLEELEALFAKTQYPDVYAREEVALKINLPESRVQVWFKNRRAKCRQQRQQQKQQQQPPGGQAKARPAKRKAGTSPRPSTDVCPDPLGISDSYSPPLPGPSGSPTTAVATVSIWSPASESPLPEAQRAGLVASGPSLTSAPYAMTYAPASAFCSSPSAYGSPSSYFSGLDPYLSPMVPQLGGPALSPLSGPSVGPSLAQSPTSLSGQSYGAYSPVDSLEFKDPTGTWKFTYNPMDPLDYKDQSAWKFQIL
Chain of ETV5 (P41161 whole entry): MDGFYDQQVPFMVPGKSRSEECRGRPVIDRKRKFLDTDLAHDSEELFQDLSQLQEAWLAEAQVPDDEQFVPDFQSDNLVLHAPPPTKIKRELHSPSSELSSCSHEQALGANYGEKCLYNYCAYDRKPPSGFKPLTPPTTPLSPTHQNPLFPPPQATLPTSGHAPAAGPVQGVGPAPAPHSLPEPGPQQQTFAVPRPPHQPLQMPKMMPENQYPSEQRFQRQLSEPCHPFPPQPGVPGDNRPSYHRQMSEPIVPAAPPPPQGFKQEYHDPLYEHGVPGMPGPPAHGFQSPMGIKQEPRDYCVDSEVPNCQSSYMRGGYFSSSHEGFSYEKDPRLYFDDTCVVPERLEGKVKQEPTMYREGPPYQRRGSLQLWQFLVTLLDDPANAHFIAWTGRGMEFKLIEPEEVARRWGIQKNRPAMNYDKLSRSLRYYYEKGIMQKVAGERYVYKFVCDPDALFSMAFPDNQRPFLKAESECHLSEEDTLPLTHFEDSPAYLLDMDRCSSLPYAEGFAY
Chain of ELF4 (Q99607 whole entry): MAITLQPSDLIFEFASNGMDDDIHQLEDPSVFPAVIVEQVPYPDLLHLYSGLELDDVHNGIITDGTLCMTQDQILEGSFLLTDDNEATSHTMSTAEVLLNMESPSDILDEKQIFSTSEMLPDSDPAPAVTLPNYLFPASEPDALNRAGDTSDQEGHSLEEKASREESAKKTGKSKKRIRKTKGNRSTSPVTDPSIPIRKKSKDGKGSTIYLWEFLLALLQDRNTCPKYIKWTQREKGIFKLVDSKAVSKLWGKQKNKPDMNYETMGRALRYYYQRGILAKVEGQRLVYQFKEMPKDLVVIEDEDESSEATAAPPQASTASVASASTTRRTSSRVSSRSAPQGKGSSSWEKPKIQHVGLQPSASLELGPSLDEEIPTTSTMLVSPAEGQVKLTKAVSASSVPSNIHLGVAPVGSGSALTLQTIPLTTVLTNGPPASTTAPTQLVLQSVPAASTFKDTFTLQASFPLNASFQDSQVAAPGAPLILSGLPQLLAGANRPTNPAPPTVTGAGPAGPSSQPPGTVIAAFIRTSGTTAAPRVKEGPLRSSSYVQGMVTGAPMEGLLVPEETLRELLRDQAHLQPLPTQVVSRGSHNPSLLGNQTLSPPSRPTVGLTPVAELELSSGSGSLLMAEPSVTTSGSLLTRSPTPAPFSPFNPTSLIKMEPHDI
Chain of HSF1 (Q00613 whole entry): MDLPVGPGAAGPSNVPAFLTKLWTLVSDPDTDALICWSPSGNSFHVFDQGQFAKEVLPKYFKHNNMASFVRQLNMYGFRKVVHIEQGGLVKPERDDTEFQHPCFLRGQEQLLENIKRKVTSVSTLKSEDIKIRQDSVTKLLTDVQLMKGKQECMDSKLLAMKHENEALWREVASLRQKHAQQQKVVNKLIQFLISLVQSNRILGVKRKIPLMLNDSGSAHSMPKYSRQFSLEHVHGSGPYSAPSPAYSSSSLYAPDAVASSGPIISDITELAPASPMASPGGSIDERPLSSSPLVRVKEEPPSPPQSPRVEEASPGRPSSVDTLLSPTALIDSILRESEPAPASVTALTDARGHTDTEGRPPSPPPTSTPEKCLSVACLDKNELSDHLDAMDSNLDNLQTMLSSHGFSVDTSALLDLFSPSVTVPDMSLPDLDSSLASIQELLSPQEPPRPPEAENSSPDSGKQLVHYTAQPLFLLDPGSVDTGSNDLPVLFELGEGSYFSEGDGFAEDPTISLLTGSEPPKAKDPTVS
Chain of ETV6 (P41212 whole entry): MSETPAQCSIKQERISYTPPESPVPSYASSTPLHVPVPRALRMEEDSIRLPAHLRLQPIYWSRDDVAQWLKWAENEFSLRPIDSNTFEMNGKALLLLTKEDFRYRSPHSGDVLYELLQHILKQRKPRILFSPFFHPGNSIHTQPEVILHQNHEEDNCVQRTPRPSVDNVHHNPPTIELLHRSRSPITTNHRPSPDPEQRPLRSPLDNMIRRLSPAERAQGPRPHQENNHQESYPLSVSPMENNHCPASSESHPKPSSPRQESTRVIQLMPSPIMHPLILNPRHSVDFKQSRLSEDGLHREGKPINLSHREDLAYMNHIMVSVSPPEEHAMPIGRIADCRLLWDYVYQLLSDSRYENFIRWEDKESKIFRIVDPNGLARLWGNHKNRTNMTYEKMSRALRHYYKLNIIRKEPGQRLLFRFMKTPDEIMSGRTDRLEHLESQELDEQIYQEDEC

CTACTC
binding signal [1]: 1.37 fold enrichment (6-mer frequency, TF over GST control)
binding signal [2]: 1.35 fold enrichment (6-mer frequency, TF over GST control)
binding signal [3]: 1.32 fold enrichment (6-mer frequency, TF over GST control)
binding signal [4]: 1.21 fold enrichment (6-mer frequency, TF over GST control)
binding signal [5]: 1.37 fold enrichment (6-mer frequency, TF over GST control)
binding signal [6]: 1.41 fold enrichment (6-mer frequency, TF over GST control)
binding signal [7]: 1.38 fold enrichment (6-mer frequency, TF over GST control)
binding signal [8]: 1.32 fold enrichment (6-mer frequency, TF over GST control)
binding signal [9]: 1.28 fold enrichment (6-mer frequency, TF over GST control)
binding signal [10]: 1.32 fold enrichment (6-mer frequency, TF over GST control)
binding signal [11]: 1.48 fold enrichment (6-mer frequency, TF over GST control)
binding signal [12]: 1.45 fold enrichment (6-mer frequency, TF over GST control)
binding signal [13]: 1.34 fold enrichment (6-mer frequency, TF over GST control)
binding signal [14]: 1.29 fold enrichment (6-mer frequency, TF over GST control)
binding signal [15]: 1.13 fold enrichment (6-mer frequency, TF over GST control)
binding signal [16]: 1.29 fold enrichment (6-mer frequency, TF over GST control)
binding signal [17]: 1.25 fold enrichment (6-mer frequency, TF over GST control)
binding signal [18]: 1.3 fold enrichment (6-mer frequency, TF over GST control)
